Test results: article PMC5540273 (PLoS ONE, 2017)

How the values were obtained:
Conditions in all cases: concentration: 1 μM, replicates: in singlicate; n = 1
PCTK2 = system: T1, PCTK2
T1 construct: gene CDK17

PCTK3 = system: T2, PCTK3
T2 construct: gene CDK18

PDGFRA = system: PDGFRA
PDGFRB = system: PDGFRB
PDPK1 = system: PDPK1
PFTAIRE2 = system: PFTAIRE2
PFTK1 = system: T3, PFTK1
T3 construct: gene CDK14

PHKG1 = system: PHKG1
PHKG2 = system: PHKG2
PIK3C2B = system: PIK3C2B
PIK3C2G = system: PIK3C2G
PIK3CA = system: PIK3CA
PIK3CB = system: PIK3CB
PIK3CD = system: PIK3CD
PIK3CG = system: PIK3CG
PIK4CB = system: T4, PIK4CB
T4 construct: gene PI4KB

PIKFYVE = system: PIKFYVE
PIM1 = system: PIM1
PIM2 = system: PIM2
PIM3 = system: PIM3
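Also: KINOMEscan kinase panel screen.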

SMILES	%Inh (PCTK2)	%Inh (PCTK3)	%Inh (PDGFRA)	%Inh (PDGFRB)	%Inh (PDPK1)	%Inh (PFTAIRE2)	%Inh (PFTK1)	%Inh (PHKG1)	%Inh (PHKG2)	%Inh (PIK3C2B)	%Inh (PIK3C2G)	%Inh (PIK3CA)	%Inh (PIK3CB)	%Inh (PIK3CD)	%Inh (PIK3CG)	%Inh (PIK4CB)	%Inh (PIKFYVE)	%Inh (PIM1)	%Inh (PIM2)	%Inh (PIM3)
O=c1[nH]cc(-c2ccc(N3CCOCC3)cc2)c2sc(-c3cn[nH]c3)cc12 [GSK2276055]	28%	15%	32%	63%	0%	34%	42%	0%	6%	9%	0%	21%	11%	3%	21%	8%	31%	77%	51%	67%
COc1ccc(Nc2nccc(NCCNC(=O)c3cc4ccccc4s3)n2)cc1 [GSK1379896]	0%	0%	0%	15%	8%	14%	18%	0%	2%	0%	0%	0%	32%	0%	0%	0%	0%	8%	0%	2%
COc1cccc(C2=C(Nc3ccc(Cl)c(C(=O)O)c3)C(=O)NC2=O)c1 [SB-390769]	0%	29%	0%	5%	0%	0%	26%	0%	0%	0%	100%	10%	93.3%	0%	0%	0%	21%	0%	0%	0%
Cl.Cl.NCC(NCc1ccc(-c2ccnc3[nH]ccc23)s1)c1ccccc1 (stereo not shown) [GSK1321565]	0%	0%	5%	44%	0%	4%	1%	19%	13%	0%	0%	0%	19%	2%	21%	4%	3%	17%	0%	0%
O=C(O)C(F)(F)F.O=C(O)C(F)(F)F.O=c1[nH]ccc2nc(N[C@@H]3CCCNC3)nc(Nc3ccc(S(=O)(=O)N4CCOCC4)cc3)c12 [GSK2177277]	98.3%	96.2%	97.5%	100%	100%	61%	65%	97.7%	94.7%	51%	0%	0%	0%	0%	80%	59%	69%	97.5%	98.8%	99.8%
